In PubChem BioAssay AID624405 (Broad Institute, 2012):
About 250 (13%) of roughly 1,900 compounds were called active. About 4% were inconclusive and are not listed. The list is a sample of the results. Measured potencies and affinities stand elsewhere. A number with no mark means an inactive call.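 The calls were made as follows: active = fitted curve reaches 40% rescue activity at or below the top valid dose, in every test run; inconclusive = test runs disagree, some active and some inactive; inactive = every run misses the threshold or moves the wrong way.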

Test: suppressors of statin myotoxicity in myotubes, dose response, cell-based, C2C12 myotubes, ATP luminescence, cherry pick (AID 624405);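 also: myotubes are challenged with simvastatin at 10 µM to lower ATP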
Conditions: C2C12 myotubes + simvastatin, 48 h, scaled: DMSO wells 0, geranylgeraniol wells 100; series mostly up to 19.5 µM; rescue activity (ATP increase): at the top concentration

| SMILES | rescue activity (ATP increase) |
| --- | --- |
| Cc1noc(C)c1S(=O)(=O)Nc1ccc2c(c1)C(=O)N([C@H](C)CO)C[C@H](C)[C@H](CN(C)S(=O)(=O)c1cccs1)OCCCC[C@H](C)O2 | -0.171% [at 21 µM] |
| C[C@@H]1CN([C@H](C)CO)C(=O)Cc2cc(NC(=O)Nc3cccc4ccccc34)ccc2O[C@H]1CN(C)Cc1ccc(Cl)c(Cl)c1 | 26.4% [at 21 µM] |
| C[C@@H]1CN([C@@H](C)CO)C(=O)Cc2cc(NC(=O)Nc3cccc4ccccc34)ccc2O[C@H]1CN(C)Cc1ccc2c(c1)OCO2 | 8.72% [at 21 µM] |
| O=C(C[C@H]1CC[C@@H](NC(=O)c2ccc3c(c2)OCO3)[C@H](CO)O1)NCc1ccc(Oc2ccccc2)cc1 | -3.13% |
| COC(=O)c1c(C(=O)OC)c2cc(C)ccn2c1Cl | -25% |
| C[C@@H]1CN([C@@H](C)CO)C(=O)Cc2cc(NS(=O)(=O)c3ccc(F)cc3)ccc2O[C@H]1CN(C)Cc1ccc(Oc2ccccc2)cc1 | 29% |
| C[C@@H]1CN([C@@H](C)CO)C(=O)c2cccc(NS(=O)(=O)c3cccs3)c2O[C@@H]1CN(C)S(=O)(=O)c1ccc(Cl)cc1 | -8.95% |
| COc1cccc(-c2cnc3c(c2)C(=O)N([C@H](C)CO)C[C@H](C)[C@H](CN(C)S(=O)(=O)c2cccs2)O3)c1 | -17.5% |
| COc1ccc(C2CC(=O)c3cnc(N)nc3C2)c(OC)c1 (centres undefined) | -0.556% |
| COc1ccc2c(c1OC)C(=O)N(c1ccccn1)C2 | 17.7% |
| CCOc1ccc(OCCOCCOc2c(Cl)cccc2Cl)cc1 | 12.4% |
| COC(=O)c1cn(CC(=O)N2C(C)CCCC2C)c2ccccc12 (centres undefined) | 6.27% |
| COc1ccc(S(=O)(=O)Nc2ccc3c(c2)C(=O)N([C@@H](C)CO)C[C@@H](C)[C@H](CN(C)S(=O)(=O)c2ccc(F)cc2)OCCCC[C@H](C)O3)cc1 | -11.1% |
| CCS(=O)(=O)N1CCCC(C(=O)NCCc2ccc(OC)c(OC)c2)C1 (centres undefined) | -21.5% |
| O=C(Nc1cccc(Cl)c1)C1CCCN(S(=O)(=O)c2ccc(F)cc2)C1 (centres undefined) | 13.5% |
| Cc1ccc(S(=O)(=O)Nc2ccc3c(c2)C(=O)N([C@@H](C)CO)C[C@@H](C)[C@H](CN(C)S(=O)(=O)c2cccs2)O3)cc1 | -0.835% |
| CCOc1ccc(CNn2nnnc2N)cc1 | 16.8% |
| C=CCN(c1ccccc1OC)S(=O)(=O)c1cccc(C(=O)OC2CCOC2=O)c1 (centres undefined) | -36.4% |
| CCCNC(=O)N(C)C[C@@H]1Oc2cc(C3=CCCCC3)ccc2S(=O)(=O)N([C@H](C)CO)C[C@@H]1C | 14% |
| CSc1ccccc1NC(=O)c1ccccc1N(Cc1ccccc1)S(C)(=O)=O | 33.3% |

| SMILES | rescue activity (ATP increase) |
| --- | --- |
| Cc1ccc(NC(=O)c2ccccc2N(C)S(C)(=O)=O)cc1C | 3.5% |
| C[C@@H]1CCCCO[C@@H](CN(C)C(=O)c2ccccc2)[C@H](C)CN([C@@H](C)CO)C(=O)c2cc(NS(=O)(=O)c3cccs3)ccc2O1 | 19.3% |
| CCOC(=O)c1sc(NC(=O)c2c(C)nn(Cc3ccccc3)c2C)cc1C | -7.04% |
| COc1ccc(CN2[C@@H](CO)[C@@H]3c4ccccc4NC[C@@H]32)cc1 | -4.08% [at 21 µM] |
| COc1ccc(CN2[C@H](CO)[C@@H]3c4ccccc4NC[C@@H]32)cc1 | -13.1% |
| O=C(Nc1ccccc1Cl)N1C[C@@H]2[C@H](c3ccccc31)[C@@H](CO)N2Cc1ccccc1 | -13% |
| Cc1ccc(S(=O)(=O)Nc2ccc3c(c2)CC(=O)N([C@H](C)CO)C[C@H](C)[C@@H](CN(C)Cc2ccc(C(F)(F)F)cc2)O3)cc1 | 38.9% |
| O=C(NCc1ccco1)c1ccccc1NS(=O)(=O)c1ccc2c(c1)OCCO2 | 26% |
| FC(F)(F)c1nc2nncn2c2c1CCCCC2 | 23.5% |
| CCc1ccc(N2CC(C(=O)NC3=NCCS3)CC2=O)cc1 (centres undefined) | -11.8% |
| Cc1ccc(N(CN2CCCC2=O)C(=O)c2ccc(C)c(C)c2)cc1 | 29.9% |
| CC(C)N1C(=O)CCC1C(=O)N1CCC(Cc2ccccc2)CC1 (centres undefined) | 19.4% |
| CC(C)CC(NC(=O)C1CCC(C)CC1)C(=O)Nc1cccnc1 (centres undefined) | -6.5% |
| COc1ccc(S(=O)(=O)Nc2ccc3c(c2)CC(=O)N([C@H](C)CO)C[C@@H](C)[C@@H](CN(C)Cc2ccc(Cl)c(Cl)c2)O3)cc1 | 36.8% |
| CC(C)NC(=O)Nc1ccc2c(c1)C(=O)N([C@H](C)CO)C[C@@H](C)[C@H](CN(C)C(=O)C1CCCCC1)OCCCC[C@@H](C)O2 | 2.97% |
| C[C@@H]1CN([C@H](C)CO)C(=O)Cc2cc(NS(=O)(=O)c3cn(C)cn3)ccc2O[C@H]1CN(C)Cc1ccc(Cl)c(Cl)c1 | 12.2% [at 21 µM] |
| C[C@@H]1CN([C@@H](C)CO)C(=O)Cc2cc(NS(=O)(=O)c3cn(C)cn3)ccc2O[C@H]1CN(C)Cc1ccc(Cl)c(Cl)c1 | 4.02% |
| C[C@H]1CN([C@@H](C)CO)C(=O)Cc2cc(NS(=O)(=O)c3cn(C)cn3)ccc2O[C@@H]1CN(C)Cc1ccc(Cl)c(Cl)c1 | 12.7% |
| C[C@@H]1CN([C@@H](C)CO)C(=O)Cc2cc(NS(=O)(=O)c3cn(C)cn3)ccc2O[C@@H]1CN(C)Cc1ccc(Cl)c(Cl)c1 | 18.7% [at 21 µM] |
